Source: PubChem BioAssay (EPA / NIEHS)
“And” between values parts separate entries of the source, which are not always exact repeats. Equal entries are not always repeated. The source holds several records for some structures; these can differ, active in one and inactive in another. The source made the active and inactive calls. How the source made its calls: active means hit-call score of the fitted dose curve at least 0.9, where 1 is the maximum; inactive means score below 0.9.

Assay: ATG_ISRE_CIS: Attagene CIS-FACTORIAL HepG2 Assay for human Interferon Regulatory Factor 1 (IRF1) binding to an Interferon-Stimulated Response Element (ISRE) (AID 2282948)
Conditions: HepG2 ISRE cis-reporter (Attagene), mRNA transcription readout; actives raise or lower the signal
How it was run: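 Transfected HepG2 (multiple reporter transcription units, cis elements) dosed 24 h. RNA → oligo(dT) RT → PCR → 6-FAM primer extension → HpaI → CE. DMSO = negative control/baseline.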

| SMILES | outcome | AC50 |
| --- | --- | --- |
| CCC(C)c1nccnc1OC (centres undefined) | inactive | – |
| CCCCCCCCCC=CCC1CC(=O)OC1=O (centres undefined) | inactive | – |
| CCCCCCCCCCCC(=O)O | inactive | 146 µM (active) |
| C[C@]12CC[C@@H]3c4ccc(O)cc4CC[C@H]3[C@@H]1C[C@@H](O)[C@@H]2O | inactive | – |
| CC(=O)Nc1ccc(O)cc1 | inactive | – |
| O=C(O)C(=O)O | inactive | – |
| CCCCCCCCCCCCCCCC(=O)OC | inactive | – |
| CCC(C)c1ccccc1O (centres undefined) | inactive | – |
| CC(C)[C@@H]1CC[C@@H](C)C[C@H]1O | inactive | – |
| O=C1NS(=O)(=O)c2ccccc21 | inactive | – |
| CN(C)c1ccc(C(=C2C=CC(=[N+](C)C)C=C2)c2ccccc2)cc1 | – | 1.34 µM (active) and 1.85 µM (active) |
| O=C(F)C(F)(F)C(F)(F)C(F)(F)C(=O)F | inactive | – |
| CC(=O)CC(C)C | inactive | – |
| CCCCC=O | inactive | – |
| OCC(CO)(CBr)CBr | inactive | – |
| CCCCCCCCCCCCCCC | inactive | – |
| CNNCc1ccc(C(=O)NC(C)C)cc1 | inactive | – |
| C=CCOCC(CO)(CO)CO | inactive | – |
| O=C(c1ccccc1)c1ccccc1 | inactive | – |
| Cc1[nH]nc2c1N=C(c1ccccc1Cl)c1cc([N+](=O)[O-])ccc1N2 | – | 2.9 µM (active) |
| O=C(CCCN1CCC(O)(c2ccc(Cl)cc2)CC1)c1ccc(F)cc1 | inactive | – |
| O=C(OC(=O)C(F)(F)C(F)(F)F)C(F)(F)C(F)(F)F | inactive | – |
| CCC1CO1 (centres undefined) | inactive | – |
| CS(=O)(=O)c1ccc([C@@H](CC2CCCC2)C(=O)Nc2cnccn2)cc1Cl | – | 30.2 µM (active) |
| CC(C)C=O | inactive | – |
| c1cnc2c(c1)ccc1cccnc12 | – | 7.67 µM (active) and 7.15 µM (active) |
| c1cc[nH]c1 | inactive | – |

Assay: ATG_M_32_CIS: Attagene CIS-FACTORIAL HepG2 Assay for M32 Transcription Factor (Internal Marker) (AID 2282949);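 further: background control marker of the multiplexed CIS panel rather than a real target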
Conditions: HepG2 Attagene cis-factorial M32 reporter, mRNA; actives raise or lower the signal
How it was run: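 HepG2 cells transiently transfected with multiplexed cis-regulated reporter units, dosed 24 h. Reporter mRNA quantified by RT-PCR, 6-FAM labelling, HpaI digestion and capillary electrophoresis; bidirectional fit vs DMSO.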

| SMILES | outcome | AC50 |
| --- | --- | --- |
| CCC(C)c1nccnc1OC (centres undefined) | inactive | – |
| CCCCCCCCCC=CCC1CC(=O)OC1=O (centres undefined) | inactive | – |
| CCCCCCCCCCCC(=O)O | inactive | – |
| C[C@]12CC[C@@H]3c4ccc(O)cc4CC[C@H]3[C@@H]1C[C@@H](O)[C@@H]2O | inactive | – |
| CC(=O)Nc1ccc(O)cc1 | inactive | – |
| O=C(O)C(=O)O | inactive | – |
| O=S(=O)(O)c1ccc2cc(O)ccc2c1 | inactive | – |
| Cc1ccc(C)c(S(=O)(=O)O)c1 | inactive | – |
| CCCCCCCCCCCCCCCC(=O)OC | inactive | – |
| CCC(C)c1ccccc1O (centres undefined) | inactive | – |
| CC(C)[C@@H]1CC[C@@H](C)C[C@H]1O | inactive | – |
| O=C1NS(=O)(=O)c2ccccc21 | inactive | – |
| CN(C)c1ccc(C(=C2C=CC(=[N+](C)C)C=C2)c2ccccc2)cc1 | inactive | – |
| O=C(F)C(F)(F)C(F)(F)C(F)(F)C(=O)F | inactive | – |
| CC(=O)CC(C)C | inactive | – |
| CCCCCCCCCCCC | inactive | – |
| CCCCC=O | inactive | – |
| OCC(CO)(CBr)CBr | inactive | – |
| CCCCC(CC)C(=O)O (centres undefined) | inactive | – |

| SMILES | outcome | AC50 |
| --- | --- | --- |
| Cc1ccc(S(=O)(=O)O)cc1 | inactive | – |
| CCCCCCCCCCCCCCC | inactive | – |
| NS(=O)(=O)O | inactive | – |
| CNNCc1ccc(C(=O)NC(C)C)cc1 | inactive | – |
| C=CCOCC(CO)(CO)CO | inactive | – |
| O=C(c1ccccc1)c1ccccc1 | inactive | – |
| CCCC=O | inactive | – |
| Cc1[nH]nc2c1N=C(c1ccccc1Cl)c1cc([N+](=O)[O-])ccc1N2 | inactive | – |
| CC(C)c1c(C(=O)Nc2ccccc2)c(-c2ccccc2)c(-c2ccc(F)cc2)n1CC[C@@H](O)C[C@@H](O)CC(=O)O | inactive | – |
| O=C(CCCN1CCC(O)(c2ccc(Cl)cc2)CC1)c1ccc(F)cc1 | – | 62.4 µM (active) |
| O=C(OC(=O)C(F)(F)C(F)(F)F)C(F)(F)C(F)(F)F | inactive | – |
| CCC1CO1 (centres undefined) | inactive | – |
| O=C(NO)c1ccccc1 | inactive | – |
| CS(=O)(=O)c1ccc([C@@H](CC2CCCC2)C(=O)Nc2cnccn2)cc1Cl | inactive | – |
| O=S(=O)(O)c1ccccc1 | inactive | – |
| CC(C)C=O | inactive | – |
| c1cnc2c(c1)ccc1cccnc12 | inactive | – |
| c1cc[nH]c1 | inactive | – |
| CC(O)COc1ccccc1 (centres undefined) | inactive | – |

Assay: ATG_M_06_CIS: Attagene CIS-FACTORIAL HepG2 Assay for M06 Transcription Factor (Internal Marker) (AID 2282950)
Conditions: HepG2 Attagene CIS-FACTORIAL M06 internal marker reporter; actives raise or lower the signal
How it was run: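 HepG2 liver cells, 24 h exposure. Reporter transcripts from transfected cis-element constructs quantified by RT-PCR/capillary electrophoresis fluorescence. Bidirectional curve fit against DMSO.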

| SMILES | outcome |
| --- | --- |
| CCC(C)c1nccnc1OC (centres undefined) | inactive |
| CCCCCCCCCC=CCC1CC(=O)OC1=O (centres undefined) | inactive |
| CCCCCCCCCCCC(=O)O | inactive |
| C[C@]12CC[C@@H]3c4ccc(O)cc4CC[C@H]3[C@@H]1C[C@@H](O)[C@@H]2O | inactive |
| CC(=O)Nc1ccc(O)cc1 | inactive |
| O=C(O)C(=O)O | inactive |
| O=S(=O)(O)c1ccc2cc(O)ccc2c1 | inactive |
| Cc1ccc(C)c(S(=O)(=O)O)c1 | inactive |
| CCCCCCCCCCCCCCCC(=O)OC | inactive |
| CCC(C)c1ccccc1O (centres undefined) | inactive |
| CC(C)[C@@H]1CC[C@@H](C)C[C@H]1O | inactive |
| O=C1NS(=O)(=O)c2ccccc21 | inactive |
| CN(C)c1ccc(C(=C2C=CC(=[N+](C)C)C=C2)c2ccccc2)cc1 | inactive |
| O=C(F)C(F)(F)C(F)(F)C(F)(F)C(=O)F | inactive |
| CC(=O)CC(C)C | inactive |
| CCCCCCCCCCCC | inactive |
| CCCCC=O | inactive |
| OCC(CO)(CBr)CBr | inactive |
| CCCCC(CC)C(=O)O (centres undefined) | inactive |

| SMILES | outcome |
| --- | --- |
| Cc1ccc(S(=O)(=O)O)cc1 | inactive |
| CCCCCCCCCCCCCCC | inactive |
| NS(=O)(=O)O | inactive |
| CNNCc1ccc(C(=O)NC(C)C)cc1 | inactive |
| C=CCOCC(CO)(CO)CO | inactive |
| O=C(c1ccccc1)c1ccccc1 | inactive |
| CCCC=O | inactive |
| Cc1[nH]nc2c1N=C(c1ccccc1Cl)c1cc([N+](=O)[O-])ccc1N2 | inactive |
| CC(C)c1c(C(=O)Nc2ccccc2)c(-c2ccccc2)c(-c2ccc(F)cc2)n1CC[C@@H](O)C[C@@H](O)CC(=O)O | inactive |
| O=C(CCCN1CCC(O)(c2ccc(Cl)cc2)CC1)c1ccc(F)cc1 | inactive |
| O=C(OC(=O)C(F)(F)C(F)(F)F)C(F)(F)C(F)(F)F | inactive |
| CCC1CO1 (centres undefined) | inactive |
| O=C(NO)c1ccccc1 | inactive |
| CS(=O)(=O)c1ccc([C@@H](CC2CCCC2)C(=O)Nc2cnccn2)cc1Cl | inactive |
| O=S(=O)(O)c1ccccc1 | inactive |
| CC(C)C=O | inactive |
| c1cnc2c(c1)ccc1cccnc12 | inactive |
| c1cc[nH]c1 | inactive |
| CC(O)COc1ccccc1 (centres undefined) | inactive |
